Inconclusive results are not listed. Active and inactive are the calls of the source. Calls come from the whole dose curve; as a rule, active = well fitted cell-killing curve with a large enough effect; inconclusive = small, poorly fitted or top-dose-only effect, or effect the other way; inactive = no such curve, though single readings can be large or run the other way.
Experiment: Quantitative High-Throughput drug screen in 47 multiple myeloma cell lines against the NCATS MIPE library collection: JIM1_ECACC cell viability assay (AID 1918964)
Conditions: JIM1 myeloma viability, CellTiter-Glo ATP luminescence, 48 h; series mostly up to 45.8 µM
From the text: PI: Beverly A. Mock Ph.D.
Laboratory of Cancer Biology and Genetics,
Center for Cancer Research, National Cancer Institute,
National Institute of Health, Bethesda, Maryland
Drug resistance and disease progression are common in multiple myeloma (MM) patients, underscoring the need for new therapeutic combinations. […] We hypothesized that effective combinations would reduce MYC expression and enhance p16 activity. […] These preclinical data identify potentially useful drug combinations for evaluation in drug-resistant MM and reveal potential mechanisms of combined drug sensitivity.
Described herein is the primary MIPE qHTS used to cherrypick compounds. Validated compounds were then further tested for potential synergistic activiy.
[1] Peat TJ, Gaikwad SM, Dubois W, Gyabaah-Kessie N, Zhang S, Gorjifard S, Phyo Z, Andres M, Hughitt VK, Simpson RM, Miller MA, Girvin AT, Taylor A, Williams D, D'Antonio N, Zhang Y, Rajagopalan A, Flietner E, Wilson K, Zhang X, Shinn P, Klumpp-Thomas C, McKnight C, Itkin Z, Chen L, Kazandijian D, Zhang J, Michalowski AM, Simmons JK, Keats J, Thomas CJ, Mock BA. Drug combinations identified by high-throughput screening promote cell cycle transition and upregulate Smad pathways in myeloma. Cancer Lett. 2023 Aug 1;568:216284. doi: 10.1016/j.canlet.2023.216284. Epub 2023 Jun 24. PMID: 37356470; PMCID: PMC10408729.
SEQUENCE No. (e.g., 1, 2, 3, etc.); […] (e.g., Cells, Incubation, Reagent, etc.); VALUE and DESCRIPTION.
1; Cells; 5 uL; white, solid bottom 1536-well Greiner assay plate.
2; Compounds; 23 nL; Kalypsis pin tool (Wako USA) equipped with a 1536-well pin head to transfer to the assay plates.
3; Incubation; 48 hours; 37C incubation.
4; Reagent;5uL; CellTiter Glo (Promega).
5; Detector; 425V; Luminescence; Viewlux PerkinElmer.
NOTES (numbers refer to Sequence numbers above)
1. The cell-based screening methods employed in this study were like those previously published. Briefly, the corresponding myeloma cell lines were screened in 1,536-well plates with 500 cells, 5-uL per well for inhibition of cell viability (assessed by measuring ATP levels with CellTiterGlo).
2. NCATS MIPE 4.0 library of approved and investigational drugs were added using the Kalypsis pin tool. Wells treated with DMSO only for 100% viability and media only wells for 0% viability were used as controls.
3. The assay plates were covered and incubated for 48 hours in a 37C, 5% CO2 incubator with controlled humidity.
4. After 48 hours, CellTilter-GloTM luminescent substrate mix (Promega) reagent was added to the assay plate and plates we incubated for 5 min at room temperature.
5. Signal was measured as median relative luminescence units on a ViewLux (PerkinElmer) multiplate reader.
[1] Heske CM, Davis MI, Baumgart JT, Wilson K, Gormally MV, Chen L, Zhang X, Ceribelli M, Duveau DY, Guha R, Ferrer M, Arnaldez FI, Ji J, Tran HL, Zhang Y, Mendoza A, Helman LJ, Thomas CJ. Matrix Screen Identifies Synergistic Combination of PARP Inhibitors and Nicotinamide Phosphoribosyltransferase (NAMPT) Inhibitors in Ewing Sarcoma. Clin Cancer Res. 2017 Dec 1;23(23):7301-7311. doi: 10.1158/1078-0432.CCR-17-1121. Epub 2017 Sep 12. PMID: 28899971; PMCID: PMC6636827.
Potency is the fitted concentration of half-maximal effect.

Row | Structure (SMILES) | Potency
1 | CC(NCc1ccc2c(c1)nc(NC(=O)c1ccc(-c3cn[nH]c3)s1)n2CC(C)(C)O)C(C)(C)C (stereo not given) | 46.9 nM (active)
2 | OCc1ccc(-c2ccc(-c3ccc(CO)s3)o2)s1 | inactive
3 | Cn1cc(-c2[nH]c3cc(NC(=O)[C@H](N)C4CCCCC4)cc4c3c2C=NNC4=O)cn1 | 296 nM (active)
4 | Cn1c2ccccc2c2c3c(c4c5ccccc5n(CCC#N)c4c21)CNC3=O | 526 nM (active)
5 | CN1CC[C@@H](c2c(O)cc(O)c3c(=O)cc(-c4ccccc4Cl)oc23)[C@@H](O)C1 | 23.5 nM (active)
6 | O=C(CCCCCCNC(=O)c1cnc(N(c2ccccc2)c2ccccc2)nc1)NO | 4690 nM (active)
7 | CC[C@H](CO)Nc1nc(NCc2ccccc2)c2ncn(C(C)C)c2n1 | 6620 nM (active)
8 | CC(C)(O)c1cc2nc(-c3cnc(N)nc3)nc(N3CCOCC3)c2s1 | 10.5 nM (active)
9 | CCN1CCN(CC(=O)Nc2ccc(-c3cccc4c(=O)cc(N5CCOCC5)oc34)c3sc4ccccc4c23)CC1 | 469 nM (active)
10 | COc1cc(C(C)C)c2c(c1)S(=O)(=O)N(COc1cc(=O)n3cccc(OCCN4CCCCC4)c3n1)C2=O | 18700 nM (active)
11 | O=C(CCCCCCC(=O)Nc1ccc([C@H]2O[C@@H](CSc3nc(-c4ccccc4)c(-c4ccccc4)o3)C[C@@H](c3ccc(CO)cc3)O2)cc1)NO | inactive
12 | C[C@@H](Oc1cc(-c2cnn(C3CCNCC3)c2)cnc1N)c1c(Cl)ccc(F)c1Cl | 3720 nM (active)
13 | C[C@]1(CO)CN(c2cc(C(=O)Nc3ccc4c(c3)-c3c(c(C(N)=O)nn3-c3ccc(F)cc3)CC4)c(Cl)cn2)C[C@@]1(C)CO | 11800 nM (active)
14 | COc1ccc2c(c1)CC[C@@H](CN(C)CC(=O)O)[C@H]2c1ccccc1 | 372 nM (active)
15 | COC(=O)[C@]12CCC(C)(C)C[C@@H]1[C@@H]1C(=O)C=C3[C@@]4(C)C=C(C#N)C(=O)C(C)(C)[C@@H]4CC[C@@]3(C)[C@]1(C)CC2 | 418 nM (active)
16 | CCn1cc(-c2ccnc3[nH]c(-c4cccc(CN(C)C)c4)cc23)c(-c2ccc(NC(=O)N(C)C)cc2)n1 | 5260 nM (active)
17 | CCCNC(=O)Nc1ccc(Oc2ncnc3cc(OC)c(OC)cc23)cc1Cl | inactive
18 | Cc1cnc(Nc2ccc(F)cc2Cl)nc1-c1c[nH]c(C(=O)N[C@H](CO)c2cccc(Cl)c2)c1 | 7430 nM (active)
19 | O=C(O)c1ccc2cc(-c3ccc(O)c(C45CC6CC(CC(C6)C4)C5)c3)ccc2c1 | 332 nM (active)
20 | O=c1[nH]c(=O)n(C2CCCO2)cc1F (stereo not given) | inactive

Row | Structure (SMILES) | Potency
21 | CNC(=O)CN1CCC(Oc2cc3c(Nc4cccc(Cl)c4F)ncnc3cc2OC)CC1 | 1 nM (active)
22 | CCC1=C[C@@H]2CN(C1)Cc1c([nH]c3ccccc13)[C@@](C(=O)OC)(c1cc3c(cc1OC)N(C)[C@@H]1[C@@](O)(C(=O)OC)[C@H](OC(C)=O)[C@]4(CC)C=CCN5CC[C@]31[C@@H]54)C2 | 1.9 nM (active)
23 | O=C(Nc1ncc(-c2cc(C(F)F)nn2-c2c(Cl)cccc2Cl)s1)C1CC1 | 166 nM (active)
24 | Cc1cc(Nc2cc(CN3CCOCC3)c3nc(C)c(Cc4ccc(Cl)cc4F)n3n2)n[nH]1 | 418 nM (active)
25 | CNC(=O)c1cc(Oc2ccc(NC(=O)Nc3cc(C(C)(C)C)nn3-c3ccc4ncccc4c3)c(F)c2)ccn1 | 7430 nM (active)
26 | CCc1c2c(nc3ccc(O)cc13)-c1cc3c(c(=O)n1C2)COC(=O)[C@]3(O)CC | 37.2 nM (active)
27 | COc1cc(OC2CCN(C)CC2)ccc1Nc1ncc2c(n1)n(C1CCCC1)c(=O)n2C | 11800 nM (active)
28 | O=c1c2ccccc2nc2n1CCc1c-2[nH]c2ccccc12 | inactive
29 | CC(=O)Nc1nc(C)c(-c2ccc(Cl)c(S(=O)(=O)NCCO)c2)s1 | 1180 nM (active)
30 | COc1cc2ncn(-c3cc(OCc4ccccc4C(F)(F)F)c(C(N)=O)s3)c2cc1OC | 296 nM (active)
31 | Cc1c(CN2CCN(S(C)(=O)=O)CC2)sc2c(N3CCOCC3)nc(-c3cnc(N)nc3)nc12 | 18.7 nM (active)
32 | NC(=O)Nc1cc(-c2cccc(F)c2)sc1C(=O)N[C@H]1CCCNC1 | 105 nM (active)
33 | CC(C)c1cnn2c(NCc3ccccc3)cc(N[C@@H](CO)[C@H](O)CO)nc12 | 132 nM (active)
34 | O=C(C=Cc1cccc(S(=O)(=O)Nc2ccccc2)c1)NO | 1710 nM (active)
35 | O=C(Nc1cn[nH]c1-c1nc2ccc(CN3CCOCC3)cc2[nH]1)NC1CC1 | 2090 nM (active)
36 | CC=C1NC(=O)[C@H]2CSSCCC=C[C@H](CC(=O)N[C@H](C(C)C)C(=O)N2)OC(=O)[C@H](C(C)C)NC1=O | 9.3 nM (active)
37 | CC(C)c1noc(N2CCC(COc3ccc(-c4ccc(S(C)(=O)=O)cc4)nc3)CC2)n1 | inactive
38 | Cc1c(C)n(Cc2ccc(-c3ccccc3C(=O)O)cc2)c2ccc(C(=O)N[C@@H](C)c3ccc([N+](=O)[O-])cc3)cc12 | 93.5 nM (active)
39 | O=c1[nH]nc(Sc2ncc([N+](=O)[O-])s2)n1-c1ccc2c(c1)OCCO2 | 5900 nM (active)
40 | COc1ccc(F)c(F)c1C(=O)c1cnc(NC2CCN(S(C)(=O)=O)CC2)nc1N | 1180 nM (active)
